# Measurements published in PubChem BioAssay (NCATS).
# Records with an inconclusive call do not appear. A call without a number means that no potency is given here. The source made the active and inactive calls. Unless noted, calls come from the whole dose curve; as a rule, active = well fitted curve in the direction sought with a large enough effect; inconclusive = small, poorly fitted or top-dose-only effect, or another doubt; inactive = no such curve, though single readings can be large; an effect the other way counts as inactive or inconclusive.
# Key:
# [1] = biological target: phosphoglycerate mutase (Leishmania major) (UniProt Q4Q090); experiment: qHTS Validation Assay to Find Inhibitors of Phosphoglycerate Mutase (AID 504548)
# phosphoglycerate mutase (Leishmania major), sequence (Q4Q090 1-553): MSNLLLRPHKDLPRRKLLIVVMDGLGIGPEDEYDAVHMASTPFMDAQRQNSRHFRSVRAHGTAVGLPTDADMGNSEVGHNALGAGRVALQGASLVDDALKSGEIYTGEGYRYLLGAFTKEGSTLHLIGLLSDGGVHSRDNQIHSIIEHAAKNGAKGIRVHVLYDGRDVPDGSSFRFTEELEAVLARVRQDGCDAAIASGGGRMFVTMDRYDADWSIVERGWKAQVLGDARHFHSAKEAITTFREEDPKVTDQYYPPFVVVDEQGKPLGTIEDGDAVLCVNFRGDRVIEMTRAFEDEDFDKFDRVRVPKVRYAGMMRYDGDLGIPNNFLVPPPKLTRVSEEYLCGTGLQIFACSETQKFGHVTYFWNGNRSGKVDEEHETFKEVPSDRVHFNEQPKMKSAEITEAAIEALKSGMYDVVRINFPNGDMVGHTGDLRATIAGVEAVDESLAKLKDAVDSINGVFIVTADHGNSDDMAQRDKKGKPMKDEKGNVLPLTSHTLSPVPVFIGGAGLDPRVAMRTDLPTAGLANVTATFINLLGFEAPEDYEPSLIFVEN
# Outline: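 Lm PGAM at 1.25 nM final with substrate in 100 mM TEA pH 7.6, 5 mM MgCl2, 0.01% Tween-20; 45 min at room temperature. Kinase-GloPlus added, 10 min, end-point luminescence read.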
# [2] = Inducers of the Endoplasmic Reticulum Stress Response (ERSR) in human glioma: Validation (AID 504836)
# Outline: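 Stably transfected U87-MG human glioma cells carrying a GRP78-based luminescent sensor were seeded at 1000 cells/well, pin-dosed with compounds and incubated 16 h. Luciferase reagent was then added, and end-point luminescence was read after 10 min at room temperature.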
# [3] = qHTS for Inhibitors of ATXN expression: Validation of Cytotoxic Assay (AID 588349)
# Outline: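 Cytotoxicity counter-screen: HEK293 cells exposed to compound titrations, 72 hr, 37 degrees C. Read-out is intracellular ATP (CellTiter Glo luminescence) as a viability measure.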
# [4] = qHTS for Inhibitors of ATXN expression: Validation (AID 588378); note: nearly all actives have a fitted effect of over 75% in size
# Outline: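 Luciferase luminescence (Bright-Glo) from an ATXN2-FFLuc HEK293 line after 24 h compound exposure at 37 °C, preceded by a CellTiter-Fluor fluorescence viability read. Serial dilutions of a reference ATXN2 inhibitor and a luciferase inhibitor served as controls.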
# [5] = biological target: Glucagon-like peptide 1 receptor (Homo sapiens) (UniProt P43220); experiment: qHTS of GLP-1 Receptor Agonists: LOPAC Validation (AID 624148);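 note: higher luminescence signal means agonism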
# Glucagon-like peptide 1 receptor (Homo sapiens), sequence (P43220 whole entry, looked up): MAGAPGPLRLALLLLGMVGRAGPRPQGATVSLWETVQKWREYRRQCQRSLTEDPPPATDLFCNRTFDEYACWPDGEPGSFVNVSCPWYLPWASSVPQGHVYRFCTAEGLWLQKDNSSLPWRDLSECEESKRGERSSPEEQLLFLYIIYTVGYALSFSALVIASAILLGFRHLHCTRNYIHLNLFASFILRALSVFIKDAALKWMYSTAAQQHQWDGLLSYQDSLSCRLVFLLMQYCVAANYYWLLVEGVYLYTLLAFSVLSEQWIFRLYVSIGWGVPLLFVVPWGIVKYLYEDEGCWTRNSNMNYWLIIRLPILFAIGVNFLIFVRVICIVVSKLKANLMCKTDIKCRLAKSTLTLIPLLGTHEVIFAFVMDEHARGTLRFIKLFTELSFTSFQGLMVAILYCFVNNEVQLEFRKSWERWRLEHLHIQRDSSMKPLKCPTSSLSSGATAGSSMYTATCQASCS
# Outline: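 HEK293 cells stably co-expressing a cAMP-responsive luciferase reporter and a hypersensitive GLP-1R were plated 12 h at 37 °C and exposed to compounds for 4-6 hr at 37 °C, 5% CO2. Luminescence was read 12 min after adding detection reagent.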
# [6] = qHTS of Nrf2 Activators: LOPAC Validation (AID 624149)
# Outline: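 AREc32_Fluc cells, 1000/well, OPTI-MEM + 5% FBS, o/n 37 deg C 5% CO2; compound pin-transfer, 24 hr 37 deg C; Steady-Glo 30 min RT, luminescence read.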
# [7] = HTS Assay for Allosteric Antagonists of the Human D2 Dopamine Receptor: Hit Validation in HTRF (AID 624455)
# Outline: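 HTRF read-out; cells stably expressing D1 receptor; hits scored for inhibition of D1-mediated response. Primary screen: calcium flux, force-coupled inducible Hek293 Trex D2 line, antagonism vs EC80 dopamine.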
# [8] = biological target: D(1A) dopamine receptor (Homo sapiens) (UniProt P21728); experiment: HTS Assay for Allosteric Agonists of the Human D1 Dopamine Receptor: Primary Screen for Potentiators (AID 488982)
# D(1A) dopamine receptor (Homo sapiens), sequence (P21728 whole entry, looked up): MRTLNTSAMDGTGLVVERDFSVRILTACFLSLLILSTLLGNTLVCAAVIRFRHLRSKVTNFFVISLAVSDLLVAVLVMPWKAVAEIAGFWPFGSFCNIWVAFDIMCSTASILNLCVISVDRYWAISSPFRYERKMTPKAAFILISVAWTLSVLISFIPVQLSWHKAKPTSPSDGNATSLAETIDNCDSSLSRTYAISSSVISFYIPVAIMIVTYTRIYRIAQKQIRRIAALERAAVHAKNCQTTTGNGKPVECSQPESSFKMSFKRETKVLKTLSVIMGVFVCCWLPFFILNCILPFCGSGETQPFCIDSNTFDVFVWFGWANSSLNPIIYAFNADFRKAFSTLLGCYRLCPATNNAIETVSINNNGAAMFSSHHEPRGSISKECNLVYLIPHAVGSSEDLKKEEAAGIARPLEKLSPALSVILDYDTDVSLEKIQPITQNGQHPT
# Outline: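 Tetracycline-induced HEK293 T-REx cells force-coupled to calcium signalling were incubated overnight at 30 C and dye-loaded at room temperature. Calcium flux over 180 s after compound addition flagged agonists; a further 180 s read after EC20 dopamine flagged potentiators.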
# [9] = Cytotoxicity counterscreen for NFkB agonists and antagonists (AID 624476);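 note: cells exposed to compound for 48 hours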
# [10] = qHTS Assay for Identification of Small Molecule Agonists for NFkB Signaling Pathway. (AID 624478);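 note: compounds tested together with TNF alpha at its EC50 of 10 pM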
# Outline: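 Read-out: 460/530 nm emission at 405 nm excitation after 2 h LiveBLAzer loading; ME-180 NFkB-bla reporter cells exposed 5 h at 37 C to compounds with 10 pM TNF alpha final.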
# [11] = qHTS Assay for Identification of Small Molecule Antagonists for NFkB Signaling Pathway. (AID 624479; calls by dose curve;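 note: pathway stimulated with TNF alpha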)
# CP203 = experiment: qHTS profiling for inhibitors of Plasmodium falciparum proliferation (AID 504749); note: nearly all actives have a fitted effect of over 60% in size; settings: P. falciparum in erythrocytes, SYBR Green DNA, 72 h; series mostly up to 28.7 µM
# Outline: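 Fluorescence of SYBR Green-bound parasite DNA, read at 485/535 nm, served as the growth measure. Infected erythrocytes were cultured with compound 72 h; artemisinin (0.29 uM) and DMSO wells defined the normalization range.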
# [12] = biological target: Cytochrome P450 2C9 (Homo sapiens) (UniProt P11712); experiment: qHTS Assay for Inhibitors and Substrates of Cytochrome P450 2C9 (AID 883); note: potency is the fitted concentration of half-maximal effect; nearly all actives have a fitted effect of over 60% in size
# Cytochrome P450 2C9 (Homo sapiens), sequence (P11712 whole entry, looked up): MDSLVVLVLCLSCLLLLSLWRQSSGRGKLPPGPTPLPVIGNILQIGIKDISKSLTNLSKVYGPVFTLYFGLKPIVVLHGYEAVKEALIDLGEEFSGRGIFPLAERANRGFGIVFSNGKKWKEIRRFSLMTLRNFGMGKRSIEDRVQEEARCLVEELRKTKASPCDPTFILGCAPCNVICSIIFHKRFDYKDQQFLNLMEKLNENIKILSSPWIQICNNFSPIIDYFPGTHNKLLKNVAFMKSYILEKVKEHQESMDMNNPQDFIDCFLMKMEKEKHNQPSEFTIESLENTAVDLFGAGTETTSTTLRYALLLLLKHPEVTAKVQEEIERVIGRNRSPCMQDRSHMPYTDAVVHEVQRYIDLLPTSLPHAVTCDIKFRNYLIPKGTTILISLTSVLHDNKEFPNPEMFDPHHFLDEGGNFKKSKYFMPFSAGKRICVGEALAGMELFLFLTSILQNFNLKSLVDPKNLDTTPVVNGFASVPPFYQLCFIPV
# Outline: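 Human CYP2C9 (10nM) hydroxylated Luciferin-H (100uM, at its KM) to luciferin in 25mM KPO4. Compound was preincubated 10 min at 37C, then NADPH regeneration started a 60 min reaction at 37C. Luminescence was read after detection reagent, normalized to 57uM sulphaphenazole.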
# [13] = qHTS Assay for Identification of Small Molecule Antagonists for Thrombopoietin (TPO) Signaling Pathway (AID 918); settings: TPO-dependent cell signaling reporter, antagonist mode; note: potency is the fitted concentration of half-maximal effect; nearly all actives have a fitted effect of over 60% in size
# Outline: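 Luminescence read-out: GPIIb-promoter luciferase in Ba/F3 cells carrying human TPO receptor. Compounds added with 26 pM TPO (EC50), 24 hrs, 37 C, 5% CO2; cells deprived of IL-3 overnight beforehand. Inhibition of signal scored.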
# [14] = biological target: Cytochrome P450 3A4 (Homo sapiens) (UniProt P08684); experiment: qHTS Assay for Inhibitors and Substrates of Cytochrome P450 3A4 (AID 884); note: nearly all actives have a fitted effect of over 50% in size; note: potency is the fitted concentration of half-maximal effect
# Cytochrome P450 3A4 (Homo sapiens), sequence (P08684 whole entry, looked up): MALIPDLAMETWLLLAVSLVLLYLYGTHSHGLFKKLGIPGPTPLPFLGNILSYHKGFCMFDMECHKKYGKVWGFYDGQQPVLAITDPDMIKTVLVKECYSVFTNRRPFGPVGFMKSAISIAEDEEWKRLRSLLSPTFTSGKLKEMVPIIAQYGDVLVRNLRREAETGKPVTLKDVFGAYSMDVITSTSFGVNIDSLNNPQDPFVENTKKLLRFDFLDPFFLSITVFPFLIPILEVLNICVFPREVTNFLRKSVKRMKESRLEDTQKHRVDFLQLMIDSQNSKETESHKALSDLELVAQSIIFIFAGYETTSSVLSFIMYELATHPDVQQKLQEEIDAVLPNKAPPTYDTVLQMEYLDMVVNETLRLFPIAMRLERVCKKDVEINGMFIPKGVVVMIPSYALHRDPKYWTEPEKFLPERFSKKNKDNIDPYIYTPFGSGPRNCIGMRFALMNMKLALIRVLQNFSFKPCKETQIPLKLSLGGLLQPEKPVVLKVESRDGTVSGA
# Outline: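 Luminescent readout of luciferin produced by CYP3A4 (20 nM) dealkylation of Luciferin-PPXE, 25 uM (its KM). NADPH-driven reaction ran 60 min at RT after 10 min compound preincubation; data scaled to 57 uM ketoconazole as 100% inhibition.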
# [15] = Primary qHTS for small molecule stabilizers of the endoplasmic reticulum resident proteome: Secreted ER Calcium Modulated Protein (SERCaMP) assay (AID 1508630)
# Outline: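 The SH-SY5Y reporter protocol was run at 3 concentrations up to 38.3 uM (primary) or 11 concentrations (follow-up): 16 h compound, 100 nM thapsigargin for 4 h, then extracellular luciferase luminescence.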
# [16] = Primary qHTS for inhibitors of nuclear receptor binding SET domain protein 2 (NSD2) in an isogenic RCH-ACV NSD2 p.E1099K mutant (9B) (AID 1645876); note: potency is the fitted concentration of half-maximal effect; nearly all actives have a fitted effect of over 70% in size
# [17] = Primary qHTS for inhibitors of nuclear receptor binding SET domain protein 2 (NSD2) in an RCH-ACV wild type WT cells (2C) (AID 1645877); note: potency is the fitted concentration of half-maximal effect; nearly all actives have a fitted effect of over 70% in size
# [18] = biological target: Glutathione peroxidase 1 (Homo sapiens) (UniProt P07203); experiment: Primary qHTS Assay for Inhibitors of Recombinant Selenoprotein Glutathione Peroxidase 1 (GPX1) (AID 1845191); note: nearly all actives have a fitted effect of over 65% in size
# Glutathione peroxidase 1 (Homo sapiens), sequence (P07203 whole entry, looked up): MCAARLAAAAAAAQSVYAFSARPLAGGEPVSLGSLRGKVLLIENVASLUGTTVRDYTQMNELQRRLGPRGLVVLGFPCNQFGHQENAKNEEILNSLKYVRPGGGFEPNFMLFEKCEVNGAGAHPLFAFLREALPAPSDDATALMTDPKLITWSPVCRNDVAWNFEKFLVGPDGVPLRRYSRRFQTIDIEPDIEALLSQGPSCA
# Outline: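 GPX1 10 nM, GR 100 nM, GSH 1 mM, NADPH 0.5 mM, CHP 0.5 mM (final). 30-min cpd preincubation, RT. Ex340/Em450 read t=0, t=15 min.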
# [19] = biological target: Phospholipid hydroperoxide glutathione peroxidase GPX4 (Homo sapiens) (UniProt P36969); experiment: Primary qHTS Assay for Inhibitors of Recombinant Selenoprotein Glutathione Peroxidase 4 (GPX4) (AID 1845192); note: nearly all actives have a fitted effect of over 65% in size
# Phospholipid hydroperoxide glutathione peroxidase GPX4 (Homo sapiens), sequence (P36969 whole entry, looked up): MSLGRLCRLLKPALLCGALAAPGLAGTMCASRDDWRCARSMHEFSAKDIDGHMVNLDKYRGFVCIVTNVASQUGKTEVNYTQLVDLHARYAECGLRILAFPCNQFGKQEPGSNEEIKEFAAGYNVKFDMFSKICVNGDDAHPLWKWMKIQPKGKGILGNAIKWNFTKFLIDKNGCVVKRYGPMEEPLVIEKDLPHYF
# Outline: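 qHTS, GR-coupled: GPX4 200 nM + cpd 30 min RT → GSH 1 mM, NADPH 0.5 mM, GR 100 nM → CHP 0.5 mM start; fluor 340/450 at t0 and t15 min; no-enzyme wells as control.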
smiles,measurement,setting,value
C[C@H]1C2Cc3ccc(O)cc3[C@]1(C)CCN2CC1CC1,outcome,[1],inactive
same,outcome,[2],inactive
same,outcome,[3],inactive
same,outcome,[4],inactive
same,outcome,[5],inactive
same,outcome,[6],inactive
same,outcome,[7],inactive
CC12CCC3C(CCC4=C(O)C(=O)CCC43C)C1CCC2=O (stereo not given),outcome,[8],inactive
same,outcome,[1],inactive
same,outcome,[2],inactive
same,outcome,[3],inactive
same,outcome,[4],inactive
same,outcome,[5],inactive
same,outcome,[6],inactive
same,outcome,[7],inactive
same,outcome,[9],inactive
same,outcome,[10],inactive
same,outcome,[11],inactive
CC(C)(O)C1C2OC(=O)C1[C@]1(O)C[C@H]3O[C@]34C(=O)O[C@H]2[C@]14C (stereo not given in full) (tested in a mixture with another compound),Potency,CP203,inactive
COc1cc(C=C(C#N)C#N)cc(O)c1O,Potency,[12],2510 nM (active)
NCC#Cc1ccccc1,Potency,[13],6310 nM (active)
CCC1/C=C/C=CCC(C)C(O)[C@@](C)(O)C(=O)C(C)C(O)C(C)C(=O)C(C)C(O)C(C)C=CC(=O)O[C@H]2C(C)C(CC1)O[C@]1(CCC(C)C(CC(C)O)O1)C2C (stereo not given in full),Potency,[14],7940 nM (active)
O=C1/C(=C\c2ccccc2)C[C@@]2(O)[C@H]3Cc4ccc(O)c5c4[C@@]2(CCN3CC2CC2)[C@H]1O5,outcome,[15],inactive
CC[C@@H](CO)NC(=O)[C@H]1C=C2c3cccc4c3c(cn4C)C[C@H]2N(C)C1,outcome,[15],inactive
CCCCN1C2CCC1CC(OC(c1ccc(F)cc1)c1ccc(F)cc1)C2 (stereo not given),Potency,[14],inactive
same,Potency,[13],10000 nM (active)
C[C@@H]1CC[C@@]2(OC1)O[C@H]1C[C@H]3[C@@H]4CC=C5C[C@@H](O[C@@H]6O[C@H](CO)[C@@H](O[C@@H]7O[C@@H](C)[C@H](O)[C@@H](O)[C@H]7O)[C@H](O)[C@H]6O[C@@H]6O[C@@H](C)[C@H](O)[C@@H](O)[C@H]6O)CC[C@]5(C)[C@H]4CC[C@]3(C)[C@H]1[C@@H]2C,Potency,[16],2350 nM (active)
same,Potency,[17],3320 nM (active)
same,Potency,[18],inactive
same,Potency,[19],inactive
C/C1=C/C[C@@H](/C(C)=C/c2csc(C)n2)OC(=O)C[C@H](O)C(C)(C)C(=O)[C@H](C)[C@@H](O)[C@@H](C)CCC1,Potency,[16],52.5 nM (active)
same,Potency,[17],41.7 nM (active)
same,Potency,[18],inactive
same,Potency,[19],inactive
CNC(C)[C@@H](O)c1ccc(O)cc1 (stereo not given in full),Potency,CP203,inactive
